Data on 17 compounds can be found in paper PMC5540273 (PLoS ONE, 2017).

Common to all, as to conditions: concentration: 1 μM, replicates: in singlicate; n = 1
The subject of experiment [1] is IRAK1.
For experiment [2], the system named is IRAK3.
Experiment [3] has as its system IRAK4.
The test system of experiment [4] is ITK.
Experiment [5] concerns JAK1(JH1domain-catalytic).
In experiment [6] the test system is JAK1(JH2domain-pseudokinase).
Experiment [7] relates to JAK2(JH1domain-catalytic).
Experiment [8] concerns JAK3(JH1domain-catalytic).
In experiment [9] the test system is T1, JNK1.
T1 construct: gene MAPK8

In experiment [10] the test system is T2, JNK2.
T2 construct: gene MAPK9
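Also: KINOMEscan kinase panel screen.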

In the case of `COc1ccc(Nc2nccc(N3CCC(NC(=O)c4cc5ccccc5s4)C3)n2)cc1` (centres unmarked) [GSK1379738], the “%Inh” value in experiment [1] was 37%; in [2] it was 15%; in experiment [3] it was 19%; in experiment [4] it was 8%; in experiment [5] it was 15%; in [6], 0%. The “%Inh” value was determined as 100% in experiment [7], 0% in experiment [8], 22% in experiment [9] and 10% in [10].

Regarding `Cc1ccc(NC(=O)Nc2ccc(Cl)cc2)cc1-c1ccc(C(=O)Nc2ccncc2)cc1` [GSK1398472], the “%Inh” value is listed as 17% in [1]; 4% in [2]; 7% in [3]; 18% in experiment [4]; 6% in experiment [5]; 0% in experiment [6]. The “%Inh” value in [7] turned out to be 0%; in experiment [8], 0%; in [9], 0%; in experiment [10], 7%.

For the compound `Cc1cnc(N)c(/C=C/c2cncc(C(=O)NCCc3ccc(Cl)cc3Cl)c2)c1.Cl` [GSK190937], the “%Inh” value is reported as 16% in experiment [1]; 0% in [2]; 0% in experiment [3]; 0% in [4]; 0% in [5]; 0% in experiment [6]. Moreover, the “%Inh” value worked out at 0% in [7], 0% in [8], 0% in experiment [9] and 18% in experiment [10].

In the case of `c1ccc(-c2ccnc3[nH]ccc23)cc1` [SB-693578], the “%Inh” value is 64% in [1]; 0% in experiment [2]; 43% in experiment [3]; 18% in [4]; 1% in [5]; 2% in experiment [6]. The “%Inh” value in [7] was 69%; in experiment [8], 76%; in [9], 32%; in experiment [10], 0%.

`COC(=O)C(Cc1ccccc1)NC(=O)NC1CCN(c2ccnc(Nc3ccc(F)cc3)n2)C1` (centres unmarked) [GSK1379714]: the “%Inh” value is 33% in experiment [1]; 0% in experiment [2]; 3% in experiment [3]; 4% in [4]; 16% in [5]; 0% in experiment [6]. Moreover, the “%Inh” value in [7] is reported as 59%; in experiment [8], 0%; in [9], 17%; in experiment [10] it was 1%.

Regarding `O=C(Nc1n[nH]c2nc(-c3cccs3)c(Br)cc12)C1CCCC1` [SB-743341], the “%Inh” value was 0% in [1]; 0% in [2]; 0% in [3]; 10% in [4]; 0% in experiment [5]; 0% in experiment [6]. Further, the “%Inh” value in [7] is listed as 0%; in [8], 0%; in experiment [9], 69%; in experiment [10] it was 44%.

As for `Fc1ccc(-c2nc3n(c2-c2ccncc2)CCS3)cc1` [GI98581], the “%Inh” value in experiment [1] was determined as 3%; in [2], 4%; in experiment [3] it was 0%; in experiment [4], 5%; in experiment [5] it was 10%; in experiment [6], 0%. The “%Inh” value in experiment [7] came out at 0%; in [8] it was 0%; in experiment [9] it was 73%; in [10], 96.2%.

On to `Cl.Cl.Cl.N#Cc1ccc(CCNc2nccc(-c3cccc(CN4CCNCC4)c3)n2)cc1` [GSK2137462], for which the “%Inh” value in [1] is given as 0%; in [2], 0%; in [3] it was 0%; in [4], 7%; in [5], 3%; in experiment [6] it was 6%. Moreover, the “%Inh” value is 0% in experiment [7], 0% in [8], 32% in experiment [9] and 0% in [10].

For `Cn1cnc2c(N)ncnc21` [SKF-97623], the “%Inh” value in experiment [1] is 0%; in experiment [2] it was 0%; in [3], 0%; in experiment [4], 7%; in experiment [5], 19%; in experiment [6], 0%. Moreover, the “%Inh” value in experiment [7] is 0%; in experiment [8] it was 6%; in experiment [9], 1%; in [10] it was 0%.

In the case of `O=C(Nc1n[nH]c2nc(-c3cccs3)c(Br)cc12)C1CC1` [SB-735297], the “%Inh” value is reported as 0% in experiment [1]; 0% in experiment [2]; 0% in experiment [3]; 0% in [4]; 13% in experiment [5]; 21% in experiment [6]. For the same compound, the “%Inh” value in experiment [7] is given as 20%; in experiment [8], 0%; in experiment [9], 40%; in experiment [10] it was 15%.

For `O=C(Nc1n[nH]c2cc(-c3ccsc3)ccc12)C1CC1` [SB-732932], the “%Inh” value in [1] turned out to be 3%; in [2] it was 22%; in experiment [3], 9%; in experiment [4], 0%; in [5], 0%; in experiment [6], 4%. In addition, the “%Inh” value in experiment [7] is reported as 8%; in [8], 0%; in experiment [9] it was 36%; in experiment [10] it was 25%.

On to `Cc1ccc(NC(=O)Nc2ccccc2F)cc1-c1ccc(C(=O)Nc2ccncc2)cc1` [GSK1398477], for which the “%Inh” value in [1] was determined as 0%; in [2] it was 31%; in experiment [3] it was 1%; in [4], 19%; in experiment [5], 12%; in experiment [6] it was 0%. Moreover, the “%Inh” value in experiment [7] is 12%; in experiment [8], 0%; in experiment [9] it was 28%; in [10] it was 27%.

`CNc1nc(-c2ccc3c(N)n[nH]c3c2)cc(N2C[C@@H](C(=O)NC3CCCCC3)OC[C@H]2C)n1` [GSK2375584]: the “%Inh” value in experiment [1] is reported as 21%; in experiment [2], 0%; in [3] it was 0%; in [4], 10%; in [5], 11%; in experiment [6], 0%. Besides, the “%Inh” value in experiment [7] was determined as 0%; in experiment [8] it was 0%; in experiment [9] it was 3%; in experiment [10], 0%.

Turning to `CC(C)c1ccc(O)cc1Nc1ccnc2ccc(C(F)(F)F)cc12` [GW482059], the “%Inh” value in [1] is listed as 0%; in experiment [2], 19%; in experiment [3], 0%; in experiment [4], 0%; in [5] it was 1%; in [6], 0%. In addition, the “%Inh” value in experiment [7] is given as 35%; in [8], 0%; in experiment [9], 3%; in [10], 0%.

In the case of `CC(=O)c1cccc(NC(=O)NC2CCN(c3ccnc(Nc4ccc(F)cc4)n3)C2)c1` (centres unmarked) [GSK1379710], the “%Inh” value in experiment [1] is on record as 27%; in [2], 11%; in experiment [3] it was 7%; in experiment [4], 8%; in experiment [5], 21%; in experiment [6], 9%. Moreover, the “%Inh” value in experiment [7] is 25%; in [8] it was 0%; in experiment [9] it was 16%; in experiment [10] it was 13%.

On to `Cc1nccc(-c2c(-c3ccc(F)cc3)ncn2CCCN2CCOCC2)n1.Cl` [SB-282975], for which the “%Inh” value is given as 39% in [1]; 0% in experiment [2]; 30% in experiment [3]; 24% in experiment [4]; 0% in experiment [5]; 17% in experiment [6]. For the same compound, the “%Inh” value in [7] is listed as 37%; in experiment [8], 9%; in [9], 13%; in experiment [10], 40%.

On to `COc1ccc(Nc2nccc(N3CCC(NC(=O)C(C)c4ccc(Cl)cc4)CC3)n2)cc1` (centres unmarked) [GSK1379812], for which the “%Inh” value was found to be 6% in experiment [1]; 18% in experiment [2]; 0% in [3]; 22% in experiment [4]; 26% in experiment [5]; 6% in [6]. For the same compound, the “%Inh” value in experiment [7] worked out at 0%; in [8], 0%; in experiment [9], 1%; in experiment [10] it was 14%.
